Compound activity (PubChem BioAssay)
In the library only some 4.1% were active in any assay of this set; here they are far more common.
NSD2 HMT inh = NSD2 histone methyltransferase inhibitors, primary screen, biochemical, AlphaScreen, single concentration, set 2 | 310,000 compounds, 0.54% hits | inhibition, % at 12.5 µM | NSD2 peptide methylation, 120 min; in the data active = inhibition above about 50%
Target sequence (O96028 whole entry, looked up): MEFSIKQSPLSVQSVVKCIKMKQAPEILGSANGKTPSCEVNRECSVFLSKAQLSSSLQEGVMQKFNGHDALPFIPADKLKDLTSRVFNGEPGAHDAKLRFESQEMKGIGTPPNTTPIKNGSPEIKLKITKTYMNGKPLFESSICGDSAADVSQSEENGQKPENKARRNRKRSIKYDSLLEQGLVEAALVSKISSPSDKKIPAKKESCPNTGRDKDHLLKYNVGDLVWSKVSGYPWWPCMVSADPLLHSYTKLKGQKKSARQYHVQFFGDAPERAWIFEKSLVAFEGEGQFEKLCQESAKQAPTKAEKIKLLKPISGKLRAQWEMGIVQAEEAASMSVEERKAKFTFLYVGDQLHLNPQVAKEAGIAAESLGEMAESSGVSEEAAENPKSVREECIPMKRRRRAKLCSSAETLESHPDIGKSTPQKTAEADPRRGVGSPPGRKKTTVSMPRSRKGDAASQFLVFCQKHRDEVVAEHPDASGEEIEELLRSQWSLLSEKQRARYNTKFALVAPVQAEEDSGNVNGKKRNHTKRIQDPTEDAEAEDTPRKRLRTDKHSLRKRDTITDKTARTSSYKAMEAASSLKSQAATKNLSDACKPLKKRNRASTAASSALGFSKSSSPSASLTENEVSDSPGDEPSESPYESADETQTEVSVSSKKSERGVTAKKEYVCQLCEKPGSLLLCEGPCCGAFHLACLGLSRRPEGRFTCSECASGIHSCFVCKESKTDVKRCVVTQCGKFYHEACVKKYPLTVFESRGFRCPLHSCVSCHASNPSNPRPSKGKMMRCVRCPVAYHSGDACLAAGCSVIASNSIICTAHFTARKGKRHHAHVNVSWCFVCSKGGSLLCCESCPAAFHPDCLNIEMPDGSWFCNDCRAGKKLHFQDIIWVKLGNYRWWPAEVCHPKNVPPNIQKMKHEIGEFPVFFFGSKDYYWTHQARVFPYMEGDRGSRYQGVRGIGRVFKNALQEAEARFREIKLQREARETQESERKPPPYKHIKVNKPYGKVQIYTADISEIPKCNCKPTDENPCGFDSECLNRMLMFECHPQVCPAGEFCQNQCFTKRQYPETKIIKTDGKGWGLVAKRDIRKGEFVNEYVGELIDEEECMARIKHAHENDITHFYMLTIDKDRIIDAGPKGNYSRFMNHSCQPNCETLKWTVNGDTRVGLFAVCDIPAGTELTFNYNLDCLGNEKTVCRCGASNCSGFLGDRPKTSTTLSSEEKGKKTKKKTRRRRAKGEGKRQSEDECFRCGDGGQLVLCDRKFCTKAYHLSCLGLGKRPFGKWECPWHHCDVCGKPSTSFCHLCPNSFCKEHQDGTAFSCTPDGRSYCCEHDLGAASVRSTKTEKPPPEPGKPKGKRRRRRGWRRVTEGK
F508del corr = F508del CFTR correction, initial screen, CFBE line, single point; 350,000 compounds, 0.36% hits; activity (quench increase), % at 7.58 µM; CFBE cells, YFP halide quenching; stimulated with forskolin plus potentiator P3; % fluorescence drop versus neutral controls;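 active = mean added fluorescence quench of at least 8% versus neutral control, with both replicates also reaching 8%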;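 note: cells transiently co-express mutant CFTR-F508del with the halide-sensitive YFP; corrector assay measuring rescue of mutant channel to the surface after 24 h compound exposure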
PglD DTNB = C. jejuni PglD acetyltransferase inhibitors, primary screen, biochemical, DTNB colorimetric, single point | UDP-N-acetylbacillosamine N-acetyltransferase PglD (Campylobacter jejuni) | purified PglD enzyme, DTNB colorimetric CoA detection | 360,000 compounds, 0.098% hits | AID 602405, 2012 | inhibition, % at 12.5 µM; in the data active = inhibition above about 16%, passing the limit was not always enough
Env fusion inh = inhibitors of HIV-1 Env-driven cell-cell fusion, primary screen, HeLa-JRFL effector, CEM21 target cells, luciferase; 360,000 compounds, 1.1% hits; inhibition, % at 12.3 µM; AID 651610, 2012;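 active = mean replicate inhibition score of at least 50 and every replicate individually at or above 50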
ALR inh = inhibitors of human ALR sulfhydryl oxidase, primary screen, biochemical, H2O2 detection, HRP-luminol luminescence, single point | FAD-linked sulfhydryl oxidase ALR (Homo sapiens), P55789 | purified ALR, DTT oxidation | inhibition, % (concentration not given with the values) | 290,000 compounds, 3.8% hits;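 active = mean replicate inhibition above about 79%, with every replicate also reaching it, limit read from the data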
Casp6 inh = human caspase-6 inhibitors, primary screen, biochemical, VEID-R110 fluorescence, single point, set 2 | P55212 | purified caspase-6, Z-VEID-R110 cleavage fluorescence | inhibition, % at 12.5 µM | 350,000 compounds, 0.53% hits | AID 686996, 2013;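 active = mean inhibition across replicates at least about 35%, with every replicate also reaching that limit, limit read from the data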
A number is an active result; [ ] = remark or other dose.

O=C(c1ccccc1OC(F)F)N1CCN(S(=O)(=O)/C=C/c2ccccc2)CC1 was read as NSD2 HMT inh inactive.
`CCOC(=O)N1CCN(C(C(=O)NC2CCCC2)C(C)C)CC1` (configuration not stated) gave F508del corr inactive, Env fusion inh inactive and Casp6 inh 38.
C[C@H](CO)N1C[C@H](C)[C@H](CN(C)Cc2ccc(C(=O)Nc3ccccc3N)cc2)Oc2c(NS(=O)(=O)c3ccc(F)cc3)cccc2C1=O was read as F508del corr inactive and Casp6 inh inactive.
Cc1nn2c(=S)[nH]nc2[nH]c1=O was read as NSD2 HMT inh inactive, F508del corr inactive, PglD DTNB inactive, Env fusion inh inactive, ALR inh 95 and Casp6 inh inactive.
Cc1cccc(N=Nc2cnc(N)s2)c1 was read as F508del corr inactive, PglD DTNB inactive, Env fusion inh inactive, ALR inh 99.4 and Casp6 inh inactive.
COc1ccc(NC(=O)Nc2ccc3c(c2)CC(=O)N([C@H](C)CO)C[C@H](C)[C@H](CN(C)S(=O)(=O)c2cccs2)O3)cc1 was read as F508del corr inactive, PglD DTNB inactive, Env fusion inh 70[16.7 µM] and Casp6 inh inactive.
COC(=O)/C=C/c1ccc(OC(=O)OC)c(OC(=O)OC)c1 was read as NSD2 HMT inh inactive, Env fusion inh inactive, ALR inh 98 and Casp6 inh inactive.
Screening Cc1oc(-c2ccccc2Cl)nc1CS(=O)CC(=O)NCc1ccc(Cl)cc1 (configuration not stated) returned NSD2 HMT inh inactive, F508del corr inactive, PglD DTNB inactive, Env fusion inh inactive, ALR inh 99 and Casp6 inh inactive.
`COc1ccc(NC(=O)N(C)C[C@@H]2Oc3ncc(C#CCC(C)C)cc3C(=O)N([C@@H](C)CO)C[C@H]2C)cc1` gave F508del corr inactive and Casp6 inh inactive.
Cc1[nH]nc(N=Cc2c(O)n(C)c(=O)n(C)c2=O)c1-c1ccccc1 was read as NSD2 HMT inh inactive and ALR inh inactive.
Screening Cc1ccc(S(=O)(=O)N2[C@@H](c3ccc(Cl)cc3)C(C(=O)O)=CC[C@H]2c2ccc(C(C)C)cc2)cc1 returned F508del corr inactive, PglD DTNB inactive, Env fusion inh inactive, ALR inh 94.8 and Casp6 inh inactive.
For Cc1ccc(NC(=O)CSc2ncc3ccccn23)cc1C the results were NSD2 HMT inh inactive, F508del corr inactive, Env fusion inh inactive, ALR inh 99 and Casp6 inh inactive.
CN(Cc1ccccc1)c1nnc(N)s1 was read as F508del corr inactive, PglD DTNB inactive, Env fusion inh inactive, ALR inh inconclusive and Casp6 inh inactive.
Cc1cc(NC(=O)CSc2nccn2-c2ccc(F)cc2)no1 was read as NSD2 HMT inh inactive, PglD DTNB inactive and ALR inh inactive.
For CCOC(=O)C1=C(N)OC2=C(C(=O)CCC2)C1c1ccccc1OCC (configuration not stated) the results were NSD2 HMT inh inactive, PglD DTNB inactive, Env fusion inh inactive and ALR inh 78.
`Cc1oc(-c2ccccc2F)nc1CS(=O)CC(=O)NCc1ccccn1` (configuration not stated) gave NSD2 HMT inh inactive, F508del corr inactive, PglD DTNB inactive, Env fusion inh inactive, ALR inh 99 and Casp6 inh inactive.
CCC(=O)N(C)C[C@@H]1Oc2cc(-c3ccncc3)ccc2S(=O)(=O)N([C@@H](C)CO)C[C@@H]1C was read as F508del corr inactive, PglD DTNB inactive, Env fusion inh inactive and Casp6 inh inactive.
`COc1ccc2c3c([nH]c2c1)[C@H](CO)N(C(=O)Nc1ccc(F)cc1)CC31CCN(S(=O)(=O)c2ccc(C)cc2)CC1` gave F508del corr inactive and Casp6 inh inactive.
Cc1ccccc1NC(=O)CSc1nc2ccccc2c(=O)n1C was read as NSD2 HMT inh inactive, F508del corr inactive, PglD DTNB inactive, Env fusion inh inactive, ALR inh inactive and Casp6 inh inactive.
`CC(=O)Nc1c(C(=O)O)[nH]c2ccccc12` gave NSD2 HMT inh inactive, PglD DTNB inactive and ALR inh inactive.
Screening Nc1ccccc1Sc1c[nH]c2ccccc12 returned NSD2 HMT inh inactive, F508del corr inactive, PglD DTNB inactive, Env fusion inh inactive, ALR inh 99.2 and Casp6 inh inactive.
`O=C(C1CCC1)N1CCN(c2ccc(Cl)cc2)CC1` gave NSD2 HMT inh inactive, F508del corr inactive, PglD DTNB inactive, Env fusion inh inactive, ALR inh 93 and Casp6 inh inactive.
COc1ccc(S(=O)(=O)N(C)C[C@@H]2OCCCC[C@H](C)Oc3ccc(NC(=O)CCCN(C)C)cc3C(=O)N([C@@H](C)CO)C[C@H]2C)cc1 was read as F508del corr inactive, PglD DTNB inactive, Env fusion inh inactive and Casp6 inh inactive.
Screening C[C@H](CO)N1C[C@H](C)[C@@H](CN(C)S(C)(=O)=O)Oc2ccc(NC(=O)Nc3ccc(F)cc3)cc2C1=O returned F508del corr inactive, PglD DTNB inactive, Env fusion inh inactive and Casp6 inh inactive.
O=c1ccn(Cc2ccccc2)c2ccccc12 was read as F508del corr inactive, PglD DTNB inactive, Env fusion inh inactive and Casp6 inh inactive.
For O=C(C[C@@H]1C=C[C@H](NC(=O)C2CC2)[C@H](CO)O1)Nc1nccs1 the results were F508del corr inactive, PglD DTNB inactive, Env fusion inh inactive and Casp6 inh 83.
COc1ccc(-c2cn[nH]c2N)c(OC)c1 was read as PglD DTNB inactive, Env fusion inh 81 and ALR inh 99.
For CN(C)CC(=O)Nc1ccc2c(c1)[C@@H]1C[C@H](CC(=O)NC3CCCC3)O[C@@H](CO)[C@@H]1O2 the results were F508del corr inactive, PglD DTNB inactive, Env fusion inh inactive and Casp6 inh inactive.
Screening COc1cc(/C=N/NC(=O)CCN2CCN(Cc3ccccc3)CC2)cc(OC)c1OC returned NSD2 HMT inh inactive, PglD DTNB inactive and Env fusion inh inactive.
